This is part of a sample that, as a whole, favours compounds with a hit. Of some 79,000 tested, about 15% had one in any assay. Calls of active or inactive are those of the source. No stated cut-off is given here; in the data, active means growth inhibition above about 70%; inactive means the rest.
Experiments:
[1] = NCI Yeast Anticancer Drug Screen. Data for the rad52 strain (AID 147);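 further: 0% = growth of vehicle-treated control cultures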; conditions: S. cerevisiae rad52 mutant growth inhibition, hits give high values
How it was run: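 Inhibition of yeast growth, referenced to vehicle controls, was the measured output for a strain with defective DNA damage repair.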

[2] = NCI Yeast Anticancer Drug Screen. Data for the wt1 strain (AID 149);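 further: 0% = growth of vehicle-treated wt1 cultures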; conditions: S. cerevisiae wt1 strain (SPY 50644) growth inhibition, hits give high values
How it was run: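 wt1 yeast, compound-treated; % growth inhibition vs vehicle control.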

[3] = NCI Yeast Anticancer Drug Screen. Data for the rad50EPP+ strain (AID 151);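 further: 0% = growth of vehicle-treated control cultures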; conditions: S. cerevisiae rad50 mutant strain, hits give high values
How it was run: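 Genetically defined yeast (rad50EPP+, DNA damage repair alteration) is grown with compound, and inhibition of growth is expressed relative to vehicle-treated controls.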

[4] = NCI Yeast Anticancer Drug Screen. Data for the mgt1 strain (AID 153); conditions: S. cerevisiae mgt1 mutant growth inhibition, hits give high values
How it was run: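 In the mgt1 strain, test compounds were added and growth inhibition was determined relative to vehicle-treated controls.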

[5] = NCI Yeast Anticancer Drug Screen. Data for the rad50 strain (AID 155);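 further: 0% = growth of vehicle-only cultures of the same strain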; conditions: S. cerevisiae rad50 strain growth inhibition, hits give high values
How it was run: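 Genetically altered yeast (DNA repair pathway); compound treatment; growth inhibition vs vehicle ctrl.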

[6] = NCI Yeast Anticancer Drug Screen. Data for the mec2-1 strain (AID 157); conditions: S. cerevisiae mec2-1 strain, hits give high values
How it was run: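 Each compound was tested on mec2-1 yeast, a strain altered in DNA damage repair or cell cycle control. Growth inhibition is reported relative to vehicle.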

[7] = NCI Yeast Anticancer Drug Screen. Data for the sgs1 mgt1 strain (AID 161);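 further: 0% = growth of cultures given vehicle only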; conditions: S. cerevisiae sgs1 mgt1 strain, hits give high values
How it was run: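 Inhibition of yeast growth, normalised to vehicle-treated controls, is reported for a strain bearing genetic alterations in DNA damage repair.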

[8] = NCI Yeast Anticancer Drug Screen. Data for the CLN2oe strain (AID 163);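 further: 0% = growth of vehicle-only control cultures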; conditions: S. cerevisiae CLN2oe strain, hits give high values
How it was run: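 First, the altered yeast strain was treated with each compound; second, its growth was measured; finally, inhibition was derived by comparison with vehicle controls.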

[9] = NCI Yeast Anticancer Drug Screen. Data for the cln2 rad14 strain (AID 165);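 further: 0% = growth equal to vehicle treated cultures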; conditions: S. cerevisiae cln2 rad14 strain, hits give high values
How it was run: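 Test compounds were added to cln2 rad14 yeast cultures; inhibition of growth was then determined by comparison with vehicle treatment.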

[10] = NCI Yeast Anticancer Drug Screen. Data for the bub3 strain (AID 167); conditions: S. cerevisiae bub3 mutant strain, hits give high values
How it was run: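 Yeast carrying a defined mutation is treated with each compound, and growth is compared with that of vehicle-exposed cells to give inhibition.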

[11] = NCI Yeast Anticancer Drug Screen. Data for the wt2 strain (AID 169);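 further: 0% = growth of vehicle-treated yeast cultures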; conditions: S. cerevisiae wt2 strain growth inhibition, hits give high values
How it was run: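 The panel's yeast strains carry defined changes in DNA repair or cell cycle genes. Each strain is grown with compound, and growth loss is scored relative to vehicle.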

[12] = NCI Yeast Anticancer Drug Screen. Data for the sgs1 strain (AID 173);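 further: 0% = growth of vehicle-only control cultures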; conditions: S. cerevisiae sgs1 mutant, hits give high values
How it was run: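 Vehicle-treated cultures served as reference for growth inhibition of a yeast strain altered in DNA damage repair or cell cycle control after compound exposure.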

[13] = NCI Yeast Anticancer Drug Screen. Data for the mlh1 rad18 strain (AID 175); conditions: S. cerevisiae mlh1 rad18 strain growth inhibition, hits give high values
How it was run: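 Inhibition values reflect reduced growth of mutant yeast versus vehicle-treated controls following compound exposure; the mutations affect DNA damage repair.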

[14] = NCI Yeast Anticancer Drug Screen. Data for the rad18 strain (AID 177); conditions: S. cerevisiae rad18 mutant growth inhibition, hits give high values
How it was run: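 Steps: expose repair-mutant yeast to compound; measure growth; express as inhibition relative to vehicle control.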

[15] = NCI Yeast Anticancer Drug Screen. Data for the rad14 strain (AID 159);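 further: 0% = growth of vehicle-treated control cultures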; conditions: S. cerevisiae rad14 strain growth inhibition, hits give high values
How it was run: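 Test compounds were applied to a repair-deficient yeast strain. Its growth was then compared with that of cultures given vehicle alone, and inhibition was expressed relative to those controls.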

[16] = NCI Yeast Anticancer Drug Screen. Data for the mlh1 strain (AID 171);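 further: 0% = growth of vehicle-treated control cultures of the same strain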; conditions: S. cerevisiae mlh1 strain growth inhibition, hits give high values
How it was run: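 Inhibition values reflect reduced yeast growth in the presence of compound, referenced to vehicle controls, using a strain chosen for its alteration in DNA repair or cell cycle control.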

[17] = at 5.0 µM (retest, dose inferred, filed as 0.5)
[18] = at 50.0 µM (retest, dose inferred, filed as 5.0)

Measured: growth inhibition

O=[N+]([O-])c1ccc(S(=O)(=O)Cc2ccccc2)c([N+](=O)[O-])c1
active: [1]; at 33.0 µM 89% | [1]; at 100.0 µM 99% | [2]; at 33.0 µM 88% | [2]; at 100.0 µM 99% | [3]; at 11.0 µM 87% | [3]; at 33.0 µM 97% | [3]; at 100.0 µM 97% | [4]; at 33.0 µM 98% | [4]; at 100.0 µM 99% | [5]; at 33.0 µM 87% | [5]; [18] 100% | [5]; at 50.0 µM 99.5% | [5]; at 100.0 µM 98% | [6]; at 33.0 µM 96% | [6]; [18] 100% | [6]; at 50.0 µM 99.8% | [6]; at 100.0 µM 99% | [7]; [18] 100% | [7]; at 50.0 µM 99.5% | [8]; at 100.0 µM 95% | [9]; [18] 99% | [9]; at 50.0 µM 98.6% | [10]; at 33.0 µM 85% | [10]; [18] 99% | [10]; at 50.0 µM 99.4% | [10]; at 100.0 µM 95% | [11]; at 33.0 µM 98% | [11]; at 100.0 µM 98% | [12]; at 33.0 µM 98% | [12]; at 100.0 µM 99% | [13]; [18] 100% | [13]; at 50.0 µM 99.4% | [14]; at 11.0 µM 87% | [14]; at 33.0 µM 96% | [14]; at 100.0 µM 99%
inactive: [1]; at 1.2 µM 6% | [1]; at 3.7 µM 17% | [1]; at 11.0 µM 47% | [2]; at 1.2 µM 6% | [2]; at 3.7 µM 9% | [2]; at 11.0 µM 24% | [3]; at 1.2 µM 36% | [3]; at 3.7 µM 67% | [4]; at 1.2 µM 10% | [4]; at 3.7 µM 14% | [4]; at 11.0 µM 35% | [5]; at 1.2 µM 9% | [5]; at 3.7 µM 14% | [5]; [17] 65% | [5]; at 11.0 µM 41% | [6]; at 1.2 µM 12% | [6]; at 3.7 µM 18% | [6]; [17] 31% | [6]; at 11.0 µM 39% | [7]; [17] 46% | [8]; at 1.2 µM -1% | [8]; at 3.7 µM 7% | [8]; at 11.0 µM 21% | [8]; at 33.0 µM 61% | [9]; [17] 7% | [10]; at 1.2 µM 1% | [10]; at 3.7 µM 6% | [10]; [17] 56% | [10]; at 11.0 µM 44% | [11]; at 1.2 µM 7% | [11]; at 3.7 µM 15% | [11]; at 11.0 µM 37% | [12]; at 1.2 µM 16% | [12]; at 3.7 µM 30% | [12]; at 11.0 µM 65% | [13]; [17] 65% | [14]; at 1.2 µM 27% | [14]; at 3.7 µM 57%

O=C(NCCCCN1CC2CCCC2C1)C(C1CCCCC1)C1CCCCC1 (stereo unspecified)
active: [1]; at 33.0 µM 76% | [1]; at 100.0 µM 98% | [2]; at 33.0 µM 75% | [2]; at 100.0 µM 97% | [4]; at 33.0 µM 94% | [4]; at 100.0 µM 98% | [5]; at 33.0 µM 85% | [5]; [18] 94% | [5]; at 100.0 µM 79% | [6]; at 33.0 µM 86% | [6]; [18] 93% | [6]; at 100.0 µM 98% | [15]; at 33.0 µM 97% | [15]; at 100.0 µM 99% | [7]; [18] 90% | [7]; at 50.0 µM 76.7% | [9]; [18] 96% | [10]; [17] 94% | [10]; at 33.0 µM 90% | [10]; [18] 99% | [10]; at 100.0 µM 98% | [11]; at 33.0 µM 93% | [11]; at 100.0 µM 98% | [16]; at 33.0 µM 91% | [16]; at 100.0 µM 99% | [12]; at 33.0 µM 94% | [12]; at 100.0 µM 98% | [13]; [18] 96% | [13]; at 50.0 µM 73% | [14]; at 33.0 µM 90% | [14]; at 100.0 µM 98%
inactive: [1]; at 1.2 µM 11% | [1]; at 3.7 µM 12% | [1]; at 11.0 µM 35% | [2]; at 1.2 µM 3% | [2]; at 3.7 µM 6% | [2]; at 11.0 µM 14% | [3]; at 1.2 µM 0% | [3]; at 3.7 µM 1% | [3]; at 11.0 µM 2% | [3]; at 33.0 µM 3% | [3]; at 100.0 µM -3% | [4]; at 1.2 µM 4% | [4]; at 3.7 µM 5% | [4]; at 11.0 µM 40% | [5]; at 1.2 µM 7% | [5]; at 3.7 µM 4% | [5]; [17] 35% | [5]; at 11.0 µM 34% | [5]; at 50.0 µM 67.2% | [6]; at 1.2 µM 13% | [6]; at 3.7 µM 15% | [6]; [17] 17% | [6]; at 11.0 µM 39% | [6]; at 50.0 µM 5.4% | [15]; at 1.2 µM 9% | [15]; at 3.7 µM 12% | [15]; at 11.0 µM 52% | [7]; [17] 23% | [9]; [17] 22% | [9]; at 50.0 µM 43.9% | [10]; at 1.2 µM 10% | [10]; at 3.7 µM 11% | [10]; at 11.0 µM 42% | [10]; at 50.0 µM 61.5% | [11]; at 1.2 µM 2% | [11]; at 3.7 µM 5% | [11]; at 11.0 µM 25% | [16]; at 1.2 µM 7% | [16]; at 3.7 µM 5% | [16]; at 11.0 µM 25% | [12]; at 1.2 µM 9% | [12]; at 3.7 µM 11% | [12]; at 11.0 µM 34% | [13]; [17] 16% | [14]; at 1.2 µM 16% | [14]; at 3.7 µM 23% | [14]; at 11.0 µM 49%

Source: PubChem BioAssay (NCI)
